Measured values published in PubChem BioAssay (NCI).
The panel holds about 79,000 compounds, 15% with a hit somewhere; the sample as a whole holds those more often. Activity calls are given as the source filed them. No stated cut-off is given here; in the data, active means growth inhibition above about 70%; inactive means the rest.

Tests used:
[1] = NCI Yeast Anticancer Drug Screen. Data for the rad52 strain (AID 147);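 further: 0% = growth of vehicle-treated control cultures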; details: S. cerevisiae rad52 mutant growth inhibition, hits give high values
Procedure, shortened: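 Inhibition of yeast growth, referenced to vehicle controls, was the measured output for a strain with defective DNA damage repair.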

[2] = NCI Yeast Anticancer Drug Screen. Data for the wt1 strain (AID 149);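 further: 0% = growth of vehicle-treated wt1 cultures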; details: S. cerevisiae wt1 strain (SPY 50644) growth inhibition, hits give high values
Procedure, shortened: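 Growth inhibition read against vehicle controls after compound exposure of the wt1 yeast strain.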

[3] = NCI Yeast Anticancer Drug Screen. Data for the rad50 strain (AID 155);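 further: 0% = growth of vehicle-only cultures of the same strain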; details: S. cerevisiae rad50 strain growth inhibition, hits give high values
Procedure, shortened: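 Readout: growth inhibition relative to vehicle-treated cultures. Compound exposure was carried out in a genetically defined yeast strain deficient in DNA damage repair.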

[4] = NCI Yeast Anticancer Drug Screen. Data for the mec2-1 strain (AID 157); details: S. cerevisiae mec2-1 strain, hits give high values
Procedure, shortened: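 Each compound was tested on mec2-1 yeast, a strain altered in DNA damage repair or cell cycle control. Growth inhibition is reported relative to vehicle.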

[5] = NCI Yeast Anticancer Drug Screen. Data for the rad14 strain (AID 159);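 further: 0% = growth of vehicle-treated control cultures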; details: S. cerevisiae rad14 strain growth inhibition, hits give high values
Procedure, shortened: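 Growth inhibition vs vehicle controls; genetically altered yeast strain (DNA damage repair defect) treated with test compounds.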

[6] = NCI Yeast Anticancer Drug Screen. Data for the sgs1 mgt1 strain (AID 161);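 further: 0% = growth of cultures given vehicle only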; details: S. cerevisiae sgs1 mgt1 strain, hits give high values
Procedure, shortened: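 Mutant yeast exposed to compound; growth scored against vehicle-only wells.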

[7] = NCI Yeast Anticancer Drug Screen. Data for the CLN2oe strain (AID 163);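 further: 0% = growth of vehicle-only control cultures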; details: S. cerevisiae CLN2oe strain, hits give high values
Procedure, shortened: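 First, the altered yeast strain was treated with each compound; second, its growth was measured; finally, inhibition was derived by comparison with vehicle controls.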

[8] = NCI Yeast Anticancer Drug Screen. Data for the cln2 rad14 strain (AID 165);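 further: 0% = growth equal to vehicle treated cultures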; details: S. cerevisiae cln2 rad14 strain, hits give high values
Procedure, shortened: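 Test compounds were added to cln2 rad14 yeast cultures; inhibition of growth was then determined by comparison with vehicle treatment.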

[9] = NCI Yeast Anticancer Drug Screen. Data for the bub3 strain (AID 167); details: S. cerevisiae bub3 mutant strain, hits give high values
Procedure, shortened: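 Readout: yeast growth inhibition, expressed relative to vehicle-only wells. The test organism is a mutant strain from a panel with lesions in DNA repair or checkpoint genes.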

[10] = NCI Yeast Anticancer Drug Screen. Data for the wt2 strain (AID 169);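 further: 0% = growth of vehicle-treated yeast cultures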; details: S. cerevisiae wt2 strain growth inhibition, hits give high values
Procedure, shortened: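 The panel's yeast strains carry defined changes in DNA repair or cell cycle genes. Each strain is grown with compound, and growth loss is scored relative to vehicle.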

[11] = NCI Yeast Anticancer Drug Screen. Data for the mlh1 strain (AID 171);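 further: 0% = growth of vehicle-treated control cultures of the same strain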; details: S. cerevisiae mlh1 strain growth inhibition, hits give high values
Procedure, shortened: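 Inhibition values reflect reduced yeast growth in the presence of compound, referenced to vehicle controls, using a strain chosen for its alteration in DNA repair or cell cycle control.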

[12] = NCI Yeast Anticancer Drug Screen. Data for the sgs1 strain (AID 173);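 further: 0% = growth of vehicle-only control cultures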; details: S. cerevisiae sgs1 mutant, hits give high values
Procedure, shortened: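 Vehicle-treated cultures served as reference for growth inhibition of a yeast strain altered in DNA damage repair or cell cycle control after compound exposure.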

[13] = NCI Yeast Anticancer Drug Screen. Data for the mlh1 rad18 strain (AID 175); details: S. cerevisiae mlh1 rad18 strain growth inhibition, hits give high values
Procedure, shortened: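 Inhibition values reflect reduced growth of mutant yeast versus vehicle-treated controls following compound exposure; the mutations affect DNA damage repair.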

[14] = NCI Yeast Anticancer Drug Screen. Data for the rad18 strain (AID 177); details: S. cerevisiae rad18 mutant growth inhibition, hits give high values
Procedure, shortened: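 Steps: expose repair-mutant yeast to compound; measure growth; express as inhibition relative to vehicle control.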

[15] = NCI Yeast Anticancer Drug Screen. Data for the rad50EPP+ strain (AID 151);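 further: 0% = growth of vehicle-treated control cultures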; details: S. cerevisiae rad50 mutant strain, hits give high values
Procedure, shortened: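 Genetically defined yeast (rad50EPP+, DNA damage repair alteration) is grown with compound, and inhibition of growth is expressed relative to vehicle-treated controls.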

[16] = NCI Yeast Anticancer Drug Screen. Data for the mgt1 strain (AID 153); details: S. cerevisiae mgt1 mutant growth inhibition, hits give high values
Procedure, shortened: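 In the mgt1 strain, test compounds were added and growth inhibition was determined relative to vehicle-treated controls.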

[17] = at 5.0 µM (retest, dose inferred, filed as 0.5)
[18] = at 50.0 µM (retest, dose inferred, filed as 5.0)

Measured: growth inhibition

COc1ccc2c(C)cc(N/N=C/c3sccc3C)nc2c1
active: [3]; at 33.0 µM 80% | [3]; [18] 92% | [3]; at 100.0 µM 73% | [4]; [18] 92% | [6]; at 50.0 µM 80.3% | [9]; at 33.0 µM 88% | [9]; at 100.0 µM 82% | [10]; at 33.0 µM 78% | [10]; at 100.0 µM 73% | [12]; at 33.0 µM 88% | [12]; at 100.0 µM 78% | [13]; [18] 94% | [13]; at 50.0 µM 76.3% | [14]; at 33.0 µM 85% | [14]; at 100.0 µM 70%
inactive: [1]; at 1.2 µM -31% | [1]; at 3.7 µM -45% | [1]; at 11.0 µM -35% | [1]; at 33.0 µM 29% | [1]; at 100.0 µM 18% | [2]; at 1.2 µM -30% | [2]; at 3.7 µM -32% | [2]; at 11.0 µM -15% | [2]; at 33.0 µM 63% | [2]; at 100.0 µM 66% | [3]; at 1.2 µM -15% | [3]; at 3.7 µM -25% | [3]; [17] 22% | [3]; at 11.0 µM 23% | [3]; at 50.0 µM 68.5% | [4]; at 1.2 µM -22% | [4]; at 3.7 µM -28% | [4]; [17] 12% | [4]; at 11.0 µM -8% | [4]; at 33.0 µM 57% | [4]; at 50.0 µM 50% | [4]; at 100.0 µM 46% | [5]; at 1.2 µM -53% | [5]; at 3.7 µM -27% | [5]; at 11.0 µM -10% | [5]; at 33.0 µM 35% | [5]; at 100.0 µM 31% | [6]; [17] 19% | [6]; [18] 8% | [7]; at 1.2 µM -6% | [7]; at 3.7 µM -9% | [7]; at 11.0 µM 0% | [7]; at 33.0 µM 65% | [7]; at 100.0 µM 56% | [8]; [17] 4% | [8]; [18] -26% | [8]; at 50.0 µM 45.8% | [9]; at 1.2 µM -11% | [9]; at 3.7 µM 10% | [9]; [17] 13% | [9]; at 11.0 µM -7% | [9]; [18] -26% | [9]; at 50.0 µM 45.1% | [10]; at 1.2 µM 13% | [10]; at 3.7 µM -6% | [10]; at 11.0 µM 24% | [11]; at 1.2 µM -27% | [11]; at 3.7 µM -5% | [11]; at 11.0 µM -7% | [11]; at 33.0 µM 60% | [11]; at 100.0 µM 56% | [12]; at 1.2 µM -34% | [12]; at 3.7 µM -37% | [12]; at 11.0 µM 14% | [13]; [17] 27% | [14]; at 1.2 µM 3% | [14]; at 3.7 µM -4% | [14]; at 11.0 µM 6%

CCN(CC)CCSc1c2ccccc2nc2cc(NCC(=O)Nc3ccccc3-c3ccccc3NC(=O)CNc3ccc4c(SCCN(CC)CC)c5ccccc5nc4c3)ccc12
active: [2]; at 100.0 µM 96% | [15]; at 100.0 µM 89% | [16]; at 33.0 µM 85% | [16]; at 100.0 µM 97% | [3]; at 33.0 µM 75% | [3]; [18] 96% | [3]; at 50.0 µM 89.5% | [3]; at 100.0 µM 95% | [4]; at 33.0 µM 91% | [4]; [18] 98% | [4]; at 50.0 µM 89.5% | [4]; at 100.0 µM 97% | [5]; at 33.0 µM 74% | [5]; at 100.0 µM 96% | [6]; [18] 97% | [6]; at 50.0 µM 89.2% | [7]; at 100.0 µM 96% | [9]; at 33.0 µM 92% | [9]; [18] 89% | [9]; at 50.0 µM 90.5% | [9]; at 100.0 µM 98% | [10]; at 100.0 µM 96% | [11]; at 33.0 µM 80% | [11]; at 100.0 µM 96% | [12]; at 100.0 µM 96% | [13]; [18] 98% | [13]; at 50.0 µM 89% | [14]; at 100.0 µM 97%
inactive: [2]; at 1.2 µM -21% | [2]; at 3.7 µM -16% | [2]; at 11.0 µM -25% | [2]; at 33.0 µM 23% | [15]; at 1.2 µM 9% | [15]; at 3.7 µM 10% | [15]; at 11.0 µM -8% | [15]; at 33.0 µM 38% | [16]; at 1.2 µM 9% | [16]; at 3.7 µM 17% | [16]; at 11.0 µM 19% | [3]; at 1.2 µM 13% | [3]; at 3.7 µM 15% | [3]; [17] 23% | [3]; at 11.0 µM 15% | [4]; at 1.2 µM 23% | [4]; at 3.7 µM 22% | [4]; [17] 20% | [4]; at 11.0 µM 16% | [5]; at 1.2 µM -14% | [5]; at 3.7 µM -15% | [5]; at 11.0 µM -12% | [6]; [17] 21% | [7]; at 1.2 µM 2% | [7]; at 3.7 µM 7% | [7]; at 11.0 µM 11% | [7]; at 33.0 µM 44% | [8]; [17] 15% | [8]; [18] 13% | [8]; at 50.0 µM 41% | [9]; at 1.2 µM 36% | [9]; at 3.7 µM 30% | [9]; [17] 27% | [9]; at 11.0 µM 31% | [10]; at 1.2 µM -5% | [10]; at 3.7 µM -3% | [10]; at 11.0 µM 2% | [10]; at 33.0 µM 48% | [11]; at 1.2 µM -12% | [11]; at 3.7 µM -7% | [11]; at 11.0 µM -5% | [12]; at 1.2 µM -14% | [12]; at 3.7 µM -18% | [12]; at 11.0 µM -22% | [12]; at 33.0 µM 63% | [13]; [17] 42% | [14]; at 1.2 µM 16% | [14]; at 3.7 µM 12% | [14]; at 11.0 µM 11% | [14]; at 33.0 µM 69%

CCC(C)/C(C)=N/NC(N)=O (stereo unspecified)
inactive: [2]; at 1.2 µM 0% | [2]; at 3.7 µM 2% | [2]; at 11.0 µM 3% | [2]; at 33.0 µM 3% | [2]; at 100.0 µM 1% | [15]; at 1.2 µM -5% | [15]; at 3.7 µM -1% | [15]; at 11.0 µM -3% | [15]; at 33.0 µM -9% | [15]; at 100.0 µM -14% | [16]; at 1.2 µM 0% | [16]; at 3.7 µM -2% | [16]; at 11.0 µM 1% | [16]; at 33.0 µM 14% | [16]; at 100.0 µM 1% | [3]; at 1.2 µM 2% | [3]; at 3.7 µM 0% | [3]; [17] -7% | [3]; at 11.0 µM 0% | [3]; at 33.0 µM 0% | [3]; [18] 30% | [3]; at 50.0 µM 58.2% | [3]; at 100.0 µM 0% | [4]; at 1.2 µM -1% | [4]; at 3.7 µM 2% | [4]; [17] -3% | [4]; at 11.0 µM -1% | [4]; at 33.0 µM -3% | [4]; [18] -2% | [4]; at 50.0 µM 18.1%
